# Measured values: PubChem BioAssay (NCI)
# About 83,000 compounds went through this panel and 20% of them were active in at least one assay; those are over-represented in the sample as a whole.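 Activity criterion: percent growth below 10, measured after cells in 96-well plates were exposed to a single compound concentration for 48 hours.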 Unmarked numbers belong to inactive results. Activity calls are given as the source filed them.
# Test system: NCI-H226 lung
# Test: NCI-60 one-dose screen, 48 h (100 = growth as untreated, 0 = no growth, -100 = all killed)
# Conditions: 10 µM
row,Compound,growth
1,O=C(NO)c1ccc(Cn2ccc3c(Nc4ccccc4)ncnc32)cc1,32%
2,N#Cc1ccc(-c2nn(-c3ccc(C(=O)O)cc3)cc2CNc2cccc(Br)c2)cc1,44.4%
3,O=C(c1ccc(Cl)cc1)C1[C@H](c2ccccc2Br)[C@@H](c2ccccc2)NC12C(=O)Nc1ccccc12 (some centres not stated),21.9%
4,CC1(C)CC[C@]2(C(=O)Nc3ccccc3)CC[C@]3(C)C(=CC[C@@H]4[C@@]5(C)CC[C@H](N)C(C)(C)[C@@H]5CC[C@]43C)[C@H]2C1,88.3%
5,CC(=C(c1ccc(OCCCN(C)C)cc1)c1ccc(OCCCN(C)C)cc1)c1ccccc1,-81.5% (active)
6,Cc1ccc(/C=C/C(=O)c2ccc(S(=O)(=O)NCCNc3nc(Nc4ccc(F)cc4)nc(N(C)C)n3)cc2)cc1,-1.6% (active)
7,COc1ccc(C(=O)Nc2sc3c(c2C#N)CCC(=O)C3)cc1C(F)(F)F,6.58% (active)
8,COc1ccc2nc(Cl)c(-c3cc(-c4ccccc4)nc(=S)[nH]3)cc2c1,80.2%
9,Cc1ccc(-c2cc(C(=O)N=Nc3c(O)[nH]c4ccccc34)c3ccccc3n2)cc1,47%
10,C#Cc1ccc(S(=O)(=O)Nc2cccc(-c3csc(NC(C)=O)n3)c2)cc1,71.8%
11,CC(C)C1=C[C@@]23CC[C@@H]4[C@](C)(CCC[C@]4(C)C(=O)NCc4ccccc4)[C@H]2C[C@@H]1[C@H]1C(=O)CCC(=O)[C@H]13,40.7%
12,COc1ccc(C(=O)NC(=S)N2CCN(c3ncnc4c3cnn4-c3ccccc3)CC2)cc1,9.11% (active)
13,C[C@H]1[C@H](C)CC[C@]2(COC(=O)CCC(=O)NCC#CCN3CCNCC3)CC[C@]3(C)C(=CC[C@@H]4[C@@]5(C)CCCNC(C)(C)[C@@H]5CC[C@]43C)[C@H]12,75.6%
14,CC[C@@]1(O)C(=O)OCc2c1cc1n(c2=O)Cc2c-1nc1cc(F)c(C)c3c1c2[C@@H](N)CC3,-54.1% (active)
15,Cc1cccc2cc(-c3cc(-c4ccccc4)nc(=S)[nH]3)c(Cl)nc12,90.5%
16,Cc1ccc(CNC(=O)Cc2ccc3c(c2)CN(C2CCC(=O)NC2=O)C3=O)cc1 (configuration not stated),3.79% (active)
17,CONC[C@]1(C)C=C2C(=O)[C@](C)(O)C3(CC3)C(C)=C2[C@H]1O,-26.7% (active)
18,CC1(C)CC[C@]2(C(=O)N3CCOCC3)CC[C@]3(C)C(=CC[C@@H]4[C@@]5(C)CC[C@H](NCO)C(C)(C)[C@@H]5CC[C@]43C)[C@H]2C1,-88.3% (active)
19,NS(=O)(=O)c1ccc(N=Nc2c(O)n(CC(=O)Nc3ccccc3Br)c3ccccc23)cc1,14.4%

row,Compound,growth
1,CNC(=O)c1cccc(N2CCc3c2ccc(NC(=O)Nc2ccc(N4CCN(C)CC4)c(C(F)(F)F)c2)c3F)c1,104%
2,O=C(NCCCCC(c1ccc(F)cc1)c1ccc(F)cc1)NCCCc1cccnc1,41.2%
3,CC(=O)Nc1ccc(-c2cn(-c3cccc(C(=O)Nc4ccc(Cl)c(C(F)(F)F)c4)c3)nn2)cn1,-72.8% (active)
4,CCCS(=O)(=O)c1oc(-c2ccc(F)cc2)nc1S(=O)(=O)c1ccc(F)cc1,64.7%
5,O=C(Cn1nc(-c2ccccc2)ccc1=O)NN1C(=O)c2ccccc2C1=O,101%
6,CC(=O)NCC1=C(C)C=C2C(=O)[C@](C)(O)C3(CC3)C(C)=C21,-72.2% (active)
7,CCN1CCN(Cc2ccc(C(=O)Nc3cccc(-c4cn(-c5ccc6oc(=O)ccc6c5)nn4)c3)cc2C(F)(F)F)CC1,-82.1% (active)
8,CCOP(=O)(OCC)O[C@H]1CCC(=O)[C@@H]2[C@H]1[C@H]1C[C@@H]3[C@@]4(C)CCCC(C)(C(=O)OC)[C@@H]4CC[C@@]23C=C1C(C)C (some centres not stated),48.9%
9,O=C1Nc2ccc(F)cc2/C1=C/c1cccc(OCc2ccccn2)c1,49.9%
10,CC1=N/C(=C\c2ccc(N(C)C)cc2)C(=O)N1CCc1ccc(S(N)(=O)=O)cc1,98.3%
11,O=C(Nc1ccc(I)cc1F)c1cc(-c2ccc(F)cc2F)ccc1O,-7.15% (active)
12,C/C(=N\NC(N)=S)c1ccc(Nc2nc(SC(C)C)nc(-c3ccccc3)c2C#N)cc1,27.5%
13,COc1ccc2c(c1)N=C(C(=O)O)/C2=C/c1sc(Nc2ccc(O)cc2)nc1O,54.8%
14,COc1cc(-c2nc3cc(Cl)c(Cl)cc3[nH]2)ccc1OCc1nnc(-c2ccc(Br)cc2)o1,-46.8% (active)
15,Cc1ccc(NC(=O)c2ccc(-n3c(=O)[nH]c4ccccc4c3=O)cc2)cc1,61%
16,CC(=C(c1ccc(OCCN2CCCCC2)cc1)c1ccc(OCCN2CCCCC2)cc1)c1ccccc1,82.4%
17,CCCCCc1ccc(S(=O)(=O)N(C(C)=O)c2cc(-c3csc(N(C)C(C)=O)n3)ccc2N2CCN(C)CC2)cc1,72.2%
18,COc1cc2c3c(n(CCCNC(C)C)c(=O)c2cc1OC)-c1nc2c(cc1C3=O)OCO2,-32.2% (active)
